Experimental data taken from ChEMBL document CHEMBL1961873, “Compounds: GSK PKIS; Assays: Nanosyn kinase panel” (2012).

How the values were obtained:
[1] = tested on: Tyrosine-protein kinase ABL1 (Homo sapiens), P00519 [T315I]; details: at 1 µM
[2] = tested on: Tyrosine-protein kinase ABL1 (Homo sapiens), P00519 [Y253F]; details: at 0.1 µM
[3] = tested on: Tyrosine-protein kinase ABL1 (Homo sapiens), P00519 [Y253F]; details: at 1 µM
[4] = target: Tyrosine-protein kinase ABL1 (Homo sapiens) (UniProt P00519); details: at 0.1 µM
[5] = target: Tyrosine-protein kinase ABL1 (Homo sapiens) (UniProt P00519); details: at 1 µM
[6] = target: ALK tyrosine kinase receptor (Homo sapiens) (UniProt Q9UM73); details: at 0.1 µM
[7] = target: ALK tyrosine kinase receptor (Homo sapiens) (UniProt Q9UM73); details: at 1 µM
[8] = target: Tyrosine-protein kinase ABL2 (Homo sapiens) (UniProt P42684); details: at 0.1 µM
[9] = target: Tyrosine-protein kinase ABL2 (Homo sapiens) (UniProt P42684); details: at 1 µM
[10] = target: Tyrosine-protein kinase receptor UFO (Homo sapiens) (UniProt P30530); details: at 0.1 µM
[11] = target: Tyrosine-protein kinase receptor UFO (Homo sapiens) (UniProt P30530); details: at 1 µM
[12] = target: Tyrosine-protein kinase Blk (Homo sapiens) (UniProt P51451); details: at 0.1 µM
[13] = target: Tyrosine-protein kinase Blk (Homo sapiens) (UniProt P51451); details: at 1 µM
[14] = target: T1, Cytoplasmic tyrosine-protein kinase BMX (Homo sapiens) (UniProt P51813); details: at 0.1 µM
T1 sequence (whole entry): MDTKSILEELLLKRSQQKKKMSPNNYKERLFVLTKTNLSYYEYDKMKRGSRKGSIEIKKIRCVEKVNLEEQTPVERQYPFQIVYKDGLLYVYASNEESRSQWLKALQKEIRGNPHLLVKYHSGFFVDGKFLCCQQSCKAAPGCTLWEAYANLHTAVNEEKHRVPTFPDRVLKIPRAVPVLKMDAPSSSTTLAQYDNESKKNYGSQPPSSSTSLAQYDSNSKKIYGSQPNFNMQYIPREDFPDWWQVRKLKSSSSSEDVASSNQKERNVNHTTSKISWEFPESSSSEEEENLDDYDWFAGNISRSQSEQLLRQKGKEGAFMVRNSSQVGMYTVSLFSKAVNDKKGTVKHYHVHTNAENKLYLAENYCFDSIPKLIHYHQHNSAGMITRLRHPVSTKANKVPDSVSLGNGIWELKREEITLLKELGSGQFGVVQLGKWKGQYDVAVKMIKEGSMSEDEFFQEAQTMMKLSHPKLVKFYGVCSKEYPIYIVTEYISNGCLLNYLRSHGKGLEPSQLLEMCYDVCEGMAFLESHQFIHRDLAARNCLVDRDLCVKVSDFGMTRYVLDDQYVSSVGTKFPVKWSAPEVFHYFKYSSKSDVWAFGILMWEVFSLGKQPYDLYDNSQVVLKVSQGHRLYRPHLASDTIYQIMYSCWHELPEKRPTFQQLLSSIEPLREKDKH

[15] = target: T1, Cytoplasmic tyrosine-protein kinase BMX (Homo sapiens); details: at 1 µM
[16] = target: Protein-tyrosine kinase 6 (Homo sapiens) (UniProt Q13882); details: at 0.1 µM
[17] = target: Protein-tyrosine kinase 6 (Homo sapiens) (UniProt Q13882); details: at 1 µM
[18] = target: Tyrosine-protein kinase BTK (Homo sapiens) (UniProt Q06187); details: at 0.1 µM
[19] = target: Tyrosine-protein kinase BTK (Homo sapiens) (UniProt Q06187); details: at 1 µM
[20] = target: Tyrosine-protein kinase CSK (Homo sapiens) (UniProt P41240); details: at 0.1 µM;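 further: value given is the averaged percent inhibition of CSK kinase activity, from the GSK PKIS kinase inhibitor set screening panel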
Tyrosine-protein kinase CSK (Homo sapiens), sequence (P41240 2-450 limits assumed): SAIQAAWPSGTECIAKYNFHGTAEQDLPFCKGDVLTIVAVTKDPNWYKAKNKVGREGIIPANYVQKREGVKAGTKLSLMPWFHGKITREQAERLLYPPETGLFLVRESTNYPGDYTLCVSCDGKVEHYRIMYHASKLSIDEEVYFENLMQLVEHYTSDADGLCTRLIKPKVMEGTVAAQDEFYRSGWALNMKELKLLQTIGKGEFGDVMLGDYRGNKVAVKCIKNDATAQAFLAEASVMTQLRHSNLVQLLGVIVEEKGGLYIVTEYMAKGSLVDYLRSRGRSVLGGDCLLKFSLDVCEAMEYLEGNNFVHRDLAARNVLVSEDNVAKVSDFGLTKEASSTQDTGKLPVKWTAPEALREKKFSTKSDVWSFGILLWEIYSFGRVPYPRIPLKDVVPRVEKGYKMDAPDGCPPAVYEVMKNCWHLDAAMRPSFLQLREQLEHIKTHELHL

Tyrosine-protein kinase Blk (Homo sapiens), sequence (P51451 2-505 limits assumed): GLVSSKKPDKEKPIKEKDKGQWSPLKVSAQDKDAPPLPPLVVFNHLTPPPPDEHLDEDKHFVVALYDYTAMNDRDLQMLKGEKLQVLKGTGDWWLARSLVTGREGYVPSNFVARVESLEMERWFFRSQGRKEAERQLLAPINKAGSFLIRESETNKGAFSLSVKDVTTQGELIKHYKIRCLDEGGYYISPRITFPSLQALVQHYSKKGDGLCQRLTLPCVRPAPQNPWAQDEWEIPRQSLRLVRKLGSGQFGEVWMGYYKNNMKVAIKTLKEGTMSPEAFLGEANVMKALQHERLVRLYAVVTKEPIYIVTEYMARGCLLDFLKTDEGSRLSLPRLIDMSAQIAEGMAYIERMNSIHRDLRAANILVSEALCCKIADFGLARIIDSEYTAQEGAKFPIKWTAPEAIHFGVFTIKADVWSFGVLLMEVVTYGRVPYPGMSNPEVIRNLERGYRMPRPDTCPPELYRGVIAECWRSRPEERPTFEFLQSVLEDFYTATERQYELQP
Tyrosine-protein kinase ABL2 (Homo sapiens), sequence (P42684 whole entry): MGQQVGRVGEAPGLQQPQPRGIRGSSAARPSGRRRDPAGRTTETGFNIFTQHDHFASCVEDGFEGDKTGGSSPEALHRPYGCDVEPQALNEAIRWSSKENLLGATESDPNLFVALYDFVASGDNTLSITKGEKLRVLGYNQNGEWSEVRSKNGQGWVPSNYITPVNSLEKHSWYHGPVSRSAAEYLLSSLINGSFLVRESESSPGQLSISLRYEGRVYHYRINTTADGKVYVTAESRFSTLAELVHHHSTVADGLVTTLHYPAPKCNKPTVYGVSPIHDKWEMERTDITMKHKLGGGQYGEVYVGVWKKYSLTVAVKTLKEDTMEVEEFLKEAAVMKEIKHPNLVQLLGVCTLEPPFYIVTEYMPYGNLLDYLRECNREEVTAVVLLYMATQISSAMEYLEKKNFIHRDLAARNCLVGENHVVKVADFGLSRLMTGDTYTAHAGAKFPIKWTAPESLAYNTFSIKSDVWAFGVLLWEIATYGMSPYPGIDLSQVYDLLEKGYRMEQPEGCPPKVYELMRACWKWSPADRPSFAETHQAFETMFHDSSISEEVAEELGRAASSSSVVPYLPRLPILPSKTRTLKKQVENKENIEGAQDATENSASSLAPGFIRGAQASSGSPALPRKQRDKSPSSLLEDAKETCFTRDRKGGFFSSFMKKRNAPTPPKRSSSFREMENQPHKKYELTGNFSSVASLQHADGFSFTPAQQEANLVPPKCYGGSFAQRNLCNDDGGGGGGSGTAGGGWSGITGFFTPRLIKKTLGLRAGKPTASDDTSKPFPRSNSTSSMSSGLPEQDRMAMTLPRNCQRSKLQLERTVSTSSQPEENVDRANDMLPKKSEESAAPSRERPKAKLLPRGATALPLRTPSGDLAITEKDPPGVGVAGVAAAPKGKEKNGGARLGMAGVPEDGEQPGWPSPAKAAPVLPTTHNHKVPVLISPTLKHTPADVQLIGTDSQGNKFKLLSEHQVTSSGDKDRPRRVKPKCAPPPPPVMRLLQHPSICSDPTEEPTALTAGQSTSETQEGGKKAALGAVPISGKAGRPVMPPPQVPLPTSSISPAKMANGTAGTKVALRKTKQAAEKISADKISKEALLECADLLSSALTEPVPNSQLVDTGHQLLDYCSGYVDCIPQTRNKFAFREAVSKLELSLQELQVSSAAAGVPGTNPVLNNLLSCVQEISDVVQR
ALK tyrosine kinase receptor (Homo sapiens), sequence (Q9UM73 19-1620 limits assumed): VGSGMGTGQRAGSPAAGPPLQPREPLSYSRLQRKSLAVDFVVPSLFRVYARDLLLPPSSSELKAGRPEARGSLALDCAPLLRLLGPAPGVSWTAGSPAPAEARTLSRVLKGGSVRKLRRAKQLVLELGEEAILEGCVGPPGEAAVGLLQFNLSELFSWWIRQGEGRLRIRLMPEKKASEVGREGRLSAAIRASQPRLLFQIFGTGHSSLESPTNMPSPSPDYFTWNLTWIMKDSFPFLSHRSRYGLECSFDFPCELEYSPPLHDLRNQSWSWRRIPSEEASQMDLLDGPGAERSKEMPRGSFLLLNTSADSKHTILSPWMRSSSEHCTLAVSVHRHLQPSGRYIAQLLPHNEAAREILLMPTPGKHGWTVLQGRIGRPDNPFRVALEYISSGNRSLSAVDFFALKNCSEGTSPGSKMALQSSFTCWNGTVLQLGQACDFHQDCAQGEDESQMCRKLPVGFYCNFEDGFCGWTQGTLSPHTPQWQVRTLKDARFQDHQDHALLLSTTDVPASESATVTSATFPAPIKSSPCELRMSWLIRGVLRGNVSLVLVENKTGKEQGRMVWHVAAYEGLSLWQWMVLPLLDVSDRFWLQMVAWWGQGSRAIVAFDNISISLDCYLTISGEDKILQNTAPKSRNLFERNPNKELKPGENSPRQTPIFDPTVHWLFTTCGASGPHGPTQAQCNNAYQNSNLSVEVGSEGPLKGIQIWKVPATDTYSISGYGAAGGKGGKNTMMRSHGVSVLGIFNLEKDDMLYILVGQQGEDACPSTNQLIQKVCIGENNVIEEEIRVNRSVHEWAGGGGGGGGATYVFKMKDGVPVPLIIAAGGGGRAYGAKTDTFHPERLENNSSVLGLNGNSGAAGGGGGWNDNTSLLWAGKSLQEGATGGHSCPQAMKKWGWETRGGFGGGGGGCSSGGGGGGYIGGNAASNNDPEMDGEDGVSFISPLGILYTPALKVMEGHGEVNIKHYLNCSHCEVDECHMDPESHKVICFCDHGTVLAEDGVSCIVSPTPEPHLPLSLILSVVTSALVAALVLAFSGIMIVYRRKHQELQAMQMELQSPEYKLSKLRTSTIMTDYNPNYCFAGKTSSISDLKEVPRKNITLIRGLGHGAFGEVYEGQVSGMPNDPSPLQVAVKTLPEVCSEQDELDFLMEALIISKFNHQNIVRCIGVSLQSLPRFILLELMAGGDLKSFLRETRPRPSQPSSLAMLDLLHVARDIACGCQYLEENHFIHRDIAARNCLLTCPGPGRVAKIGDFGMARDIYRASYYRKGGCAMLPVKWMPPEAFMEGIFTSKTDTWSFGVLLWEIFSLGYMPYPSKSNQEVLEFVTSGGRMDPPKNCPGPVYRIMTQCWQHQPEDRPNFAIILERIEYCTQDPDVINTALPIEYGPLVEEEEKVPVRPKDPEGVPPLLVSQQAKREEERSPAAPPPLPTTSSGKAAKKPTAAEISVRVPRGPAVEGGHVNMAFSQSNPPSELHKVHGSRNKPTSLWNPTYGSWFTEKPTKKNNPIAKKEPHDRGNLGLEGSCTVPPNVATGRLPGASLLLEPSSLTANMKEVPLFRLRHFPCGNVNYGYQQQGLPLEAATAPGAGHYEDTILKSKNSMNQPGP
Tyrosine-protein kinase receptor UFO (Homo sapiens), sequence (P30530 whole entry): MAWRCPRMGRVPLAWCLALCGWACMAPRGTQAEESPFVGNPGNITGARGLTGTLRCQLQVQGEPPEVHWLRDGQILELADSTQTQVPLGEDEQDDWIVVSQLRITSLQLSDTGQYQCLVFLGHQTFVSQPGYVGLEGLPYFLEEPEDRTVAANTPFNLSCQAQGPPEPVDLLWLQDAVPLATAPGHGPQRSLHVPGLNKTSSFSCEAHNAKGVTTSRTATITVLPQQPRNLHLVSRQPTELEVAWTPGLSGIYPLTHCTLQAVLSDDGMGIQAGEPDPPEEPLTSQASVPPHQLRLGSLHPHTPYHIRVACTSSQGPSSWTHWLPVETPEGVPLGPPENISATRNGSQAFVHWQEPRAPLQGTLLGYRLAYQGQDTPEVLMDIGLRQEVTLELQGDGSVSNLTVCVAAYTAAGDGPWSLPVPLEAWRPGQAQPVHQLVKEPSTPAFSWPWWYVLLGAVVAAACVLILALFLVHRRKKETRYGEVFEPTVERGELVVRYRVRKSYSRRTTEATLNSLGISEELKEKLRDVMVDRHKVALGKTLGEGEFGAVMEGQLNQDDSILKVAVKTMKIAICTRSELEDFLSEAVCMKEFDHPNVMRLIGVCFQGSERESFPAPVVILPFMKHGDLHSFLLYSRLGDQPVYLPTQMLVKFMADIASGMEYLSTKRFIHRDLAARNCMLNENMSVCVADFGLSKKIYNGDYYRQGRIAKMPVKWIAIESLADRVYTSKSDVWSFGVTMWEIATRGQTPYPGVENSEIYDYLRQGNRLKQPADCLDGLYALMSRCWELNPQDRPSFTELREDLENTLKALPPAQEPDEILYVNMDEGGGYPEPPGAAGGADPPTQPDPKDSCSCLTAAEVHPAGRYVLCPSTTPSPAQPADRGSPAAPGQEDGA
Protein-tyrosine kinase 6 (Homo sapiens), sequence (Q13882 whole entry, looked up): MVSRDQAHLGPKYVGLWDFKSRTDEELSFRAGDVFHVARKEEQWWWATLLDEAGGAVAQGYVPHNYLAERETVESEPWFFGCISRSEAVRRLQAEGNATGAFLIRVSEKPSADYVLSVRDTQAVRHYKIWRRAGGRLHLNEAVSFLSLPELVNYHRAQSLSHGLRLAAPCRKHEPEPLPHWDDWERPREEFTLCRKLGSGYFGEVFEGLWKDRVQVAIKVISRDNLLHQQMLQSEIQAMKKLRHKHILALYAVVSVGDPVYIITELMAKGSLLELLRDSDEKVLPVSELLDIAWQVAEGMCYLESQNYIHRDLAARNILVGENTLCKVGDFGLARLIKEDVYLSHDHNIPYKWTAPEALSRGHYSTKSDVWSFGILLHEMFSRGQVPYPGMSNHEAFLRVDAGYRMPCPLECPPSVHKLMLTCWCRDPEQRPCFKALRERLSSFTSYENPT

Row | Structure (SMILES) | inhibition [1] | inhibition [2] | inhibition [3] | inhibition [4] | inhibition [5] | inhibition [6] | inhibition [7] | inhibition [8] | inhibition [9] | inhibition [10] | inhibition [11] | inhibition [12] | inhibition [13] | inhibition [14] | inhibition [15] | inhibition [16] | inhibition [17] | inhibition [18] | inhibition [19] | inhibition [20]
1 | COc1cc(Nc2ncc3c(C)nc(-c4cccc(C(F)(F)F)c4)n3n2)cc(OC)c1OC | 13.1% | 3.77% | 16.2% | 2.35% | 14.6% | 2.22% | 6.97% | 3.85% | 13.1% | -3.79% | -0.36% | 3.39% | 25.1% | -0.78% | 11.9% | 3.48% | 5.36% | 2.11% | 4.31% | 4.48%
2 | Clc1ccc(CNc2nccc(-c3cnn4ncccc34)n2)cc1 | 2.99% | 2.53% | 4.96% | 1.08% | 8.86% | -0.45% | 3.1% | 3.17% | 7.59% | 1.22% | 2.45% | 1.31% | 3.34% | -1.56% | 2.62% | 0.74% | 3.52% | 0.65% | 1.7% | 3.92%
3 | CN(c1ccc(NC(=O)Nc2c(Cl)cccc2Cl)cc1)c1ccnc(Nc2cccc(CS(C)(=O)=O)c2)n1 | 73.2% | 19.4% | 56.2% | 16.9% | 53.1% | 1.74% | 4.6% | 25.1% | 55.1% | 4.33% | 28.6% | 37.2% | 75% | 47.1% | 73.5% | 10.8% | 44% | 18.8% | 26.5% | 10.6%
4 | C[C@@H](Oc1cc(-n2cnc3ccc(OC4CCN(C)CC4)cc32)sc1C(N)=O)c1ccccc1Cl | 7.51% | 3.29% | 13.1% | 0.35% | 7.3% | -0.85% | 5.48% | -1.57% | 2.18% | -8.27% | -3.62% | -0.86% | -0.94% | 4% | 6.6% | 2.72% | 3.15% | -4.65% | -3.35% | 2.4%
5 | NC(=O)Cc1ccccc1Oc1nccc(-c2c(-c3ccc(F)cc3)ncn2C2CCNCC2)n1 | -0.82% | 1.75% | 1.1% | 2.7% | 5.08% | 4.05% | 8.13% | 2.21% | 2.93% | -5.91% | 1.68% | 1.46% | 2.66% | 7.68% | 3.56% | 2.9% | 1.21% | 1.29% | 0.76% | 0.51%
6 | CCS(=O)(=O)c1ccc(OC)c(Nc2ncc(-c3cccc(-c4ccccc4F)c3)o2)c1 | 18% | 60.6% | 91.4% | 13.7% | 77.8% | 1.79% | 4.33% | 7.9% | 65.1% | 0.9% | 2.28% | 8.74% | 55.5% | -4.54% | 9.3% | 1.06% | 10.8% | -0.93% | 3.93% | 0.57%
7 | Cc1ccc(NC(=O)c2ccoc2)cc1-c1ccc(C(=O)NCC2CC2)cc1 | 1.92% | 1.38% | -0.92% | 1.09% | 1.49% | 1.85% | 4.11% | 2.28% | 2.36% | -3.64% | -2.93% | 1.47% | 3.07% | 3.34% | 1.66% | 0.58% | 4.58% | 0.36% | 0.35% | 1.61%
8 | O=C(Nc1n[nH]c2cc(-c3cc(F)ccc3F)ccc12)C1CC1 | 74% | 13.8% | 49.6% | 8.06% | 51.4% | 2.02% | 4.05% | 3.87% | 19% | -7.5% | -2.71% | 1.38% | 4.54% | 1.69% | 3.35% | 1.78% | 2.23% | -1.19% | -2.01% | 3.87%
9 | Fc1ccc(-c2nc3n(c2-c2ccncc2)CCS3)cc1 | 2.55% | 3.68% | 5.02% | -1.35% | 3.25% | -0.77% | 0.29% | 0.16% | 4.56% | -7.95% | -3.95% |  | -0.49% | 2.02% | 4.87% | -1.54% | 4.07% | -2.44% | -3.5% | 7.37%
10 | O=C(Nc1n[nH]c2cc(-c3ccccc3)ccc12)C1CC1 | 82.8% | 22.3% | 68% | 13.5% | 63.8% | 3.37% | 4.86% | 6.15% | 31.2% | -8.55% | -6.73% | 1.88% | 6.79% | 4.11% | 4.88% | 2.71% | 6.62% | 1.13% | 2.12% | 2.97%
11 | CCc1cccc(CC)c1/C=C/c1cncc(C(=O)NC)c1 | 4.76% | 5.29% | 22.2% | 8.06% | 45.9% | 2.66% | 4.03% | 5.58% | 12.9% | -2.3% | -1.28% | 2.14% | 4.46% | 0.51% | 4.87% | 2.78% | 3.98% | 2.48% | 2.98% | 1.29%
12 | COc1cccc(-n2cnc3c(N/N=C/c4ccncc4)ncnc32)c1 | 28.5% | 44.6% | 85.3% | 29% | 72.2% | -1.9% | -4.64% | 12.7% | 59.5% | 3.99% | -2.08% | -0.3% | 15.8% | -0.75% | 16.1% | 0.43% | 15.2% | -2.61% | -2.79% | 1.91%
13 | COc1cc(Nc2ncc3c(C)nc(-c4cccc(Oc5ccccc5)c4)n3n2)cc(OC)c1OC | 3.35% | 4.25% | 2.77% | 2.33% | 3.84% | 1.5% | 12.7% | 2.57% | 0.57% | 0.02% | 4.22% | 0.63% | 4.56% | 0.46% | 4.17% | 1.26% | 1.89% | 1.08% | 1.57% | 4.01%
